# Measured values taken from ChEMBL document CHEMBL3988442, “University of Dundee, Small-Polar-MMV Screening Library” (2021).
# Hit rate of the full screen: of about 69,000 compounds, about 1,000 (1.4%) showed an effect of 50% or more. The entries come from a sample that favours strong results as a whole.
# Tested on: Leishmania donovani
# Test: Leishmania intramacrophage assay
# Type: functional, organism-based
# Set-up: scale not given: in the data most compounds retested in dose-response had high values
structure (smiles),measurement,setting,value
COC(=O)c1cccn1C1CCN(Cc2cccnc2)CC1,Percent Effect,30 µM,38.52%
Cc1ccc(CN2CCc3c(COC(C)C)nn(C)c3C2)s1.O=C(O)C(F)(F)F,Percent Effect,"30.3 µM, […]",54.88%
O=C(O)C(F)(F)F.c1cnc(NCc2nnn3c2CN(Cc2ccco2)CCC3)nc1,Percent Effect,"30.3 µM, […]",-8.13%
O=C(O)C(F)(F)F.c1ccc(CN2CCCn3nnc(CNc4ncccn4)c3C2)nc1,Percent Effect,"30.3 µM, […]",67.35%
Cc1ccc(CN2CCCn3nnc(COCC4CC4)c3C2)s1.O=C(O)C(F)(F)F,Percent Effect,"30 µM, 30.03 µM",16.69%
Cc1ccc(CN2CCCn3nnc(COCCN(C)C)c3C2)s1.O=C(O)C(F)(F)F.O=C(O)C(F)(F)F,Percent Effect,"30.3 µM, […]",66.44%
O=C(O)C(F)(F)F.c1csc(CN2CCCn3cnc(COCC4CC4)c3C2)n1,Percent Effect,"30.3 µM, […]",26.9%
Fc1ccc(CN2CCCn3nnc(COCC4CC4)c3C2)cc1.O=C(O)C(F)(F)F,Percent Effect,"30.3 µM, […]",-0.08958%
COCc1nn(C(C)C)c2c1CCN(Cc1ccc(C)s1)C2.O=C(O)C(F)(F)F,Percent Effect,"30 µM, 30.03 µM",26.5%
Cc1ccc(CN2Cc3nnn(C)c3C(COCCN(C)C)C2)s1.O=C(O)C(F)(F)F.O=C(O)C(F)(F)F (stereo not given),Percent Effect,"30 µM, 30.03 µM",25.22%
O=C(O)C(F)(F)F.c1ccc(CN2CCCn3nnc(Cn4cccc4)c3C2)nc1,Percent Effect,"30.3 µM, […]",-22.64%
O=C(O)C(F)(F)F.c1csc(CN2CCCn3nnc(COCC4CC4)c3C2)n1,Percent Effect,"30.3 µM, […]",52.28%
Cc1ccc(CN2CCc3c(COCC4CC4)nn(C)c3C2)s1.O=C(O)C(F)(F)F,Percent Effect,"30.3 µM, […]",25.61%
Cc1ccccc1CN1C[C@@H]2CC[C@H](C1)N(CC1CCC1)C2=O,Percent Effect,"30.3 µM, […]",6.524%
COCc1noc(CN2C[C@H](C3CC3)[C@@H](N(C)C)C2)n1,Percent Effect,"30.3 µM, […]",0.8667%
COCCOCCNS(=O)(=O)C1CS(=O)(=O)c2ccccc21 (stereo not given),Percent Effect,"30.3 µM, […]",-2.938%
O=C(Nc1ccc(F)cc1)C1CNCCN1C(=O)CCc1cccnc1 (stereo not given),Percent Effect,"30.3 µM, […]",21.52%
CC1CN(C)CCN1C(=O)c1ccn(-c2ccc(F)cc2)n1 (stereo not given),Percent Effect,30 µM,12.79%
CN(CCN1CCCCCC1)C(=O)c1cc(CN2CCCC(O)C2)on1 (stereo not given),Percent Effect,"30.3 µM, […]",28.93%
COc1cccc2c1OCCCN(Cc1ccc(C(N)=O)c(=O)[nH]1)C2,Percent Effect,"30.3 µM, […]",18.01%
COc1c(CNCc2ccccc2CN2CCOCC2)c(C)nn1C,Percent Effect,"30.3 µM, […]",15.12%
O=C(CN1CCc2cncnc2C1)NC1CCCCNC1=O (stereo not given),Percent Effect,"30.3 µM, […]",3.811%
Cc1nc(COC[C@@]23CCC[C@@H]2CN(Cc2cnn(C)c2)C3)cs1,Percent Effect,"30.3 µM, […]",33.3%
Cn1cc(CN2C[C@@H]3COC[C@]3(COCC3CC3)C2)cn1.O=C(O)C(F)(F)F,Percent Effect,"30.3 µM, […]",35.55%
Cn1cc(CN2C[C@H]3CCC[C@@]3(COCC3CC3)C2)cn1.O=C(O)C(F)(F)F,Percent Effect,"30.3 µM, […]",55.4%
O=C(O)C(F)(F)F.O=C1N(c2ccsc2)CCC12CCCN(CC1CC1)C2 (stereo not given),Percent Effect,"30.3 µM, […]",57%
COCCN1CCCC2(CCN(c3ccsc3)C2=O)C1.O=C(O)C(F)(F)F (stereo not given),Percent Effect,"30.3 µM, […]",-19.62%
CN(C)C(=O)CN1CCCC2(CCN(c3ccsc3)C2=O)C1.O=C(O)C(F)(F)F (stereo not given),Percent Effect,"30 µM, 30.03 µM",-2.413%
Cc1ccoc1C(=O)N1C[C@@H](OCC2CC2)[C@H]2OCCC[C@H]21,Percent Effect,"30.3 µM, […]",18.9%
Cc1nc(NC(=O)C(C)N(C)Cc2ccc3c(c2)OCO3)sc1C (stereo not given),Percent Effect,"30.3 µM, […]",11.52%
Cc1nc(NC(=O)C(C)N(C)Cc2cccc(C#N)c2)sc1C (stereo not given),Percent Effect,"30.3 µM, […]",-18.76%
COc1cccc(CN(C)C(C)C(=O)Nc2nc(C)c(C)s2)c1 (stereo not given),Percent Effect,"30.3 µM, […]",51.15%
CCN(CC)C1CCN(C(=O)NCc2cccc(-n3ccnc3)c2)C1 (stereo not given),Percent Effect,"30.3 µM, […]",23.85%
Cl.O=C(N1CCCC1)C1(Cc2ccc(-c3cccs3)cc2)CCNC1 (stereo not given),Percent Effect,"30.3 µM, […]",86.38%
Cl.O=C(O)C1(Cc2ccc(-c3cccs3)cc2)CCNC1 (stereo not given),Percent Effect,"30.3 µM, […]",44.48%
Cl.O=C(O)C1(Cc2cccc(-c3cccs3)c2)CCCNC1 (stereo not given),Percent Effect,"30.3 µM, […]",29.13%
O=C(NCc1cc[nH]n1)NCC(O)c1ccc(F)cc1F (stereo not given),Percent Effect,"30 µM, 30.03 µM",9.759%
O=C(c1cnccn1)N1CCCC(C2=Nc3ccccc3S(=O)(=O)N2)C1 (stereo not given),Percent Effect,"30.3 µM, […]",-20.53%
O=C1CCC(=O)N1c1nn(Cc2cccc(F)c2)cc1Cl,Percent Effect,"30.3 µM, […]",-1.051%
CC(C)CN1CC(C(=O)NCCNc2ncccn2)CC1=O (stereo not given),Percent Effect,"30.3 µM, […]",7.647%
COCC(=O)N1CCCn2c(CN3CCCC3)nnc2C1,Percent Effect,"30.3 µM, […]",44.76%
COCC(=O)N1CCCn2c(CN3CCCCC3)nnc2C1.O=C(O)C(F)(F)F,Percent Effect,"30 µM, 30.03 µM",-9.377%
COCC(=O)N1CCCn2c(CN3CCCC3=O)nnc2C1,Percent Effect,"30.3 µM, […]",51.47%
CCOc1ccc(C(=O)NS(=O)(=O)c2cncc(Br)c2)cc1OC,Percent Effect,"30 µM, 30.03 µM",20.52%
CCOCCN(CCOCC)c1nc(C)nc2sccc12,Percent Effect,"30.3 µM, […]",93.26%
CCCN(CCOC)c1nc(C)nc2sccc12,Percent Effect,"30.3 µM, […]",19.01%
COCCN(Cc1sccc1C)c1nc(C)nc2sccc12,Percent Effect,"30.3 µM, […]",13.95%
Cc1nnc(SCCNC(=O)Cn2cnc3ccccc3c2=O)s1,Percent Effect,"30.3 µM, […]",15.09%
COc1cc(N2CCC3(CCN(Cc4csc(C)n4)C3)CC2)ncn1.O=C(O)C(F)(F)F,Percent Effect,"30.3 µM, […]",30.69%
Cc1cnc(N2CCC3(CCN(Cc4csc(C)n4)C3=O)C2)nc1.O=C(O)C(F)(F)F (stereo not given),Percent Effect,"30.3 µM, […]",19.08%
COc1cc(N2CCC3(CCN(Cc4csc(C)n4)C3=O)C2)ncn1.O=C(O)C(F)(F)F (stereo not given),Percent Effect,"30.3 µM, […]",55.45%
COCCCn1c(CN2CCSCC2)cnc1S(=O)(=O)C1CCCC1,Percent Effect,"30.3 µM, […]",17.55%
CCc1nc2n(n1)CC(NCC(=O)Nc1ccc(Cl)cn1)CC2 (stereo not given),Percent Effect,"30 µM, 30.03 µM",11.34%
CC(CNS(N)(=O)=O)Oc1cccc(Cl)c1 (stereo not given),Percent Effect,"30.3 µM, […]",5.132%
CCOc1ccccc1C(N)CC(C)C (stereo not given),Percent Effect,"30.3 µM, […]",19.23%
CC(CNS(C)(=O)=O)Oc1cccc(Cl)c1 (stereo not given),Percent Effect,"30.3 µM, […]",6.182%
CC(C)COc1ccccc1C(N)CC(C)C (stereo not given),Percent Effect,"30.3 µM, […]",23.51%
CNCc1cc(F)ccc1Oc1ccc(Cl)cc1,Percent Effect,"30.3 µM, […]",-3.595%
CC(C)C[C@H](N)COc1cccc(F)c1Oc1ccc(Cl)cc1,Percent Effect,"30.3 µM, […]",96.61%
NCc1ccc(Oc2cccc(Cl)c2Cl)cc1,Percent Effect,"30.3 µM, […]",17.28%
CC(C)C[C@H](N)COc1cccc(F)c1Oc1ccccc1,Percent Effect,"30.3 µM, […]",56.67%
COc1ccccc1C(N)CC(C)C (stereo not given),Percent Effect,"30.3 µM, […]",3.977%
Cc1ccc(Oc2c(F)cccc2OC[C@@H](N)CC(C)C)cc1,Percent Effect,"30.3 µM, […]",95.01%
CCCOc1ccccc1C(N)CC(C)C (stereo not given),Percent Effect,"30.3 µM, […]",24.69%
CC(C)C[C@H](N)COc1cccc(F)c1Oc1cccc(Cl)c1,Percent Effect,"30.3 µM, […]",98.08%
